According to PubChem BioAssay AID1159580 (chemical genetic matrix, 2015):
“And” between values parts separate entries of the source, which are not always exact repeats. Identical values can stand only once. Screen size: about 5,500 compounds; about 2,000 (36%) were called active. Inconclusive results (about 18%) are left out. Cut-off read from the data, not from the text of the source: active = normalized growth mostly below about 0.91 (no sharp cut-off); inconclusive = no clear call, values can overlap the other calls; inactive = mostly above about 0.92. The list shows a part of the results.

Assay: chemical genetic growth profiling, strain panel (AID 1159580);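 note: tested at 20 µM; growth read once vehicle control cultures reached saturation at 30 °C; 1 = growth at the plate median or of vehicle wells; lower values mean less growth of the strain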
Details: S. cerevisiae deletion strains, growth OD

Measured: normalized growth

O=C1C(Cl)=C(Cl)C(=O)C(Cl)=C1Cl
active: locus YAL013W, strain DEP1, hits give low values 0.483 | locus YAL021C, strain ccr4, hits give low values 0.883 | locus YAL026C, strain drs2, hits give low values 0.831 | locus YBR009C, strain hhf1, hits give low values 0.843 | locus YBR021W, strain FUR4, hits give low values 0.293 | locus YBR279W, strain paf1, hits give low values 0.929 | locus YCL011C, strain gbp2, hits give low values 0.865 | locus YDL035C, strain GPR1, hits give low values 0.525 | locus YDL074C, strain BRE1, hits give low values 0.531 | locus YDL134C, strain PPH21, hits give low values 0.499 | locus YDL185W, strain tfp1, hits give low values 0.118 | locus YDL192W, strain arf1, hits give low values 0.239 | locus YDR101C, strain arx1, hits give low values 0.881 | locus YDR150W, strain NUM1, hits give low values 0.79 | locus YDR162C, strain NBP2, hits give low values 0.384 | locus YDR318W, strain mcm21, hits give low values 0.181 | locus YDR388W, hits give low values 0.164 | locus YDR392W, strain spt3, hits give low values 0.686 | locus YDR502C, strain sam2, hits give low values 0.61 | locus YEL003W, strain gim4, hits give low values 0.881 | locus YEL061C, strain CIN8, hits give low values 0.711 | locus YER015W, strain faa2, hits give low values 0.878 | locus YER110C, hits give low values 0.704 | locus YER155C, strain BEM2 (second series), hits give low values 0.763 | locus YER155C, strain BEM2, hits give low values 0.509 | locus YER167W, strain BCK2, hits give low values 0.198 | locus YFR010W, strain ubp6, hits give low values 0.891 | locus YGL078C, strain dbp3, hits give low values 0.077 | locus YGL086W, strain mad1, hits give low values 0.252 | locus YGL248W, strain PDE1, hits give low values 0.502 | locus YGR078C, strain PAC10, hits give low values 0.226 | locus YGR135W, strain pre9, hits give low values 0.335 | locus YGR229C, strain SMI1, hits give low values 0.0849 | locus YGR252W, strain gcn5, hits give low values 0.195 | locus YHR013C, strain ard1, hits give low values 0.829 | locus YHR027C, strain rpn1, hits give low values 0.904 | locus YHR030C, strain SLT2, hits give low values 0.281 and 0.105 | locus YHR079C, strain IRE1 (second series), hits give low values 0.91 | locus YHR079C, strain IRE1, hits give low values 0.129 | locus YHR094C, strain hxt1, hits give low values 0.614 | locus YHR129C, strain ARP1, hits give low values 0.655 | locus YHR200W, strain rpn10, hits give low values 0.27 | locus YIL066C, strain RNR3, hits give low values 0.634 | locus YIL073C, strain SPO22, hits give low values 0.5 | locus YIL125W, strain kgd1, hits give low values 0.0634 | locus YIR030C, strain dcg1, hits give low values 0.85 | locus YJL095W, strain BCK1, hits give low values 0.724 and 0.122 | locus YJL164C, strain tpk1, hits give low values 0.892 | locus YJL166W, strain qcr8, hits give low values 0.871 | locus YJL168C, strain set2, hits give low values 0.8 | locus YJR043C, strain POL32, hits give low values 0.671 | locus YJR066W, strain TOR1, hits give low values 0.0486 | locus YJR075W, strain HOC1, hits give low values 0.566
inactive: locus YAL030W, strain snc1, hits give low values 0.986 | locus YBL061C, strain skt5, hits give low values 0.994 | locus YBR023C, strain chs3, hits give low values 0.927 | locus YBR171W, strain sec66, hits give low values 0.967 | locus YBR229C, strain ROT2, hits give low values 0.979 | locus YBR231C, strain swc5, hits give low values 0.96 | locus YCL016C, strain dcc1, hits give low values 0.919 | locus YCL029C, strain bik1, hits give low values 0.929 | locus YCL069W, strain vba3, hits give low values 0.985 | locus YCR088W, strain abp1, hits give low values 0.949 | locus YDL005C, strain med2, hits give low values 1 | locus YDL040C, strain nat1, hits give low values 0.976 | locus YDL101C, strain DUN1, hits give low values 0.941 | locus YDR001C, strain nth1, hits give low values 0.991 | locus YDR069C, strain doa4, hits give low values 0.92 | locus YDR137W, strain rgp1, hits give low values 0.978 | locus YDR159W, strain sac3, hits give low values 1.03 | locus YDR195W, strain ref2 0.894 | locus YDR297W, strain sur2, hits give low values 0.997 | locus YDR334W, strain swr1, hits give low values 0.98 | locus YDR335W, strain msn5, hits give low values 0.963 | locus YEL037C, strain rad23, hits give low values 0.99 | locus YEL061C, strain CIN8 (second series), hits give low values 0.954 | locus YER016W, strain bim1, hits give low values 0.979 | locus YER111C, strain swi4, hits give low values 0.993 | locus YGL167C, strain pmr1, hits give low values 0.982 | locus YGL173C, strain kem1, hits give low values 0.958 | locus YGL227W, strain vid30, hits give low values 0.997 | locus YGL240W, strain doc1, hits give low values 0.99 | locus YGL253W, strain hxk2, hits give low values 0.993 | locus YHR142W, strain chs7, hits give low values 0.928 | locus YJL092W, strain hpr5, hits give low values 0.94 | locus YJL095W, strain BCK1 (second series), hits give low values 0.978 | locus YJL115W, strain asf1, hits give low values 0.979 | locus YJL129C, strain trk1, hits give low values 1 | locus YJL134W, strain LCB3, hits give low values 0.937 | locus YJL154C, strain vps35, hits give low values 0.984 | locus YJL187C, strain SWE1 (second series), hits give low values 0.982
